Structures are written as SMILES. Records with an inconclusive call do not appear. The source made the active and inactive calls. Rule for the calls: active = hit-call score of the fitted dose curve at least 0.9, where 1 is the maximum; inconclusive = response in the unintended direction; inactive = score below 0.9.

Assay [1] deals with human Peroxisome Proliferator-activated Receptor alpha (PPARa), PPARA (gene 5465) (UniProt Q07869). Nature of the assay: ATG_PPARa_TRANS: Attagene TRANS-FACTORIAL HepG2 Assay for human Peroxisome Proliferator-activated Receptor alpha (PPARa) (AID 2283001). The method, boiled down:
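Exposure: 24 h, transiently transfected HepG2 cells. Endpoint: GAL4-UAS reporter mRNA, RT-PCR with capillary electrophoresis fluorescence. Baseline: DMSO; increases fitted.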

Assay [2] has as its target human Retinoic Acid Receptor beta (RARb), RARB (gene 5915) (UniProt P10826). Put plainly: ATG_RARb_TRANS: Attagene TRANS-FACTORIAL HepG2 Assay for human Retinoic Acid Receptor beta (AID 2283004). The method, boiled down:
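HepG2 cells transiently transfected with multiplexed GAL4-UAS reporter units expressing chimeric NR–Gal4 fusions; 24 h compound exposure. Reporter mRNA quantified by RT-PCR, 6-FAM labelling, HpaI digestion and capillary electrophoresis; gain-of-signal fitted against DMSO baseline.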

The target of assay [3] is Peroxisome proliferator-activated receptor gamma (Homo sapiens) (UniProt P37231). Nature of the assay: ATG_PPARg_TRANS: Attagene TRANS-FACTORIAL HepG2 Assay for human Peroxisome Proliferator-activated Receptor-gamma (PPARg) (AID 2283007). The method, boiled down:
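Gain-of-signal endpoint relative to DMSO, derived from reporter mRNA levels quantified by RT-PCR and capillary electrophoresis. Cells were HepG2 transiently expressing a chimeric NR-Gal4 construct with GAL4-UAS reporters, exposed to chemicals for 24 h.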

Assay [4] deals with Nuclear receptor subfamily 1 group I member 2 (Homo sapiens) (UniProt O75469). Put plainly: ATG_PXR_TRANS: Attagene TRANS-FACTORIAL HepG2 Assay for human Pregnane X Receptor (PXR) (AID 2283008). The method, boiled down:
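Trans-factorial format: exogenous NR-Gal4 fusion activity, not endogenous factor, in transfected human HepG2 liver cells. After 24 h dosing, RNA isolated, reverse-transcribed, amplified and resolved by capillary electrophoresis; induction scored versus DMSO.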

Assay [5] has as its target Retinoic acid receptor RXR-alpha (Homo sapiens) (UniProt P19793). Put plainly: ATG_RXRa_TRANS: Attagene TRANS-FACTORIAL HepG2 Assay for human Retinoid X Receptor alpha (RXRa) (AID 2283012). The method, boiled down:
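Chimeric NR-GAL4 trans-activation in HepG2, 24 h treatment; reporter transcripts quantified by fluorescence on capillary electrophoresis, analysed for upward change from DMSO.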

Assay [6] has as its target human Retinoid X Receptor beta (RXRb), RXRB (gene 6257) (UniProt P28702). Put plainly: ATG_RXRb_TRANS: Attagene TRANS-FACTORIAL HepG2 Assay for human Retinoid X Receptor beta (RXRb) (AID 2283013). The method, boiled down:
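After a 24 h incubation with test chemical, transfected HepG2 cells carrying NR-Gal4 fusions and GAL4-UAS reporter transcription units yield RNA whose reporter cDNA is FAM-labelled, HpaI-cut and sized by capillary electrophoresis; increases over DMSO are scored.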

In assay [7] the target is Retinoic acid receptor alpha (Homo sapiens) (UniProt P10276). Nature of the assay: ATG_RARa_TRANS: Attagene TRANS-FACTORIAL HepG2 Assay for human Retinoic Acid Receptor alpha (RARa) (AID 2283005). The method, boiled down: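 HepG2 cells transiently transfected with multiple reporter units expressing chimeric RARα-GAL4 fusion, with GAL4-UAS-driven reporters. After 24 h compound exposure, reporter mRNA induction quantified by RT-PCR and capillary electrophoresis with fluorescent labeling; gain-of-signal fitted relative to DMSO control.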

Assay [8] deals with human RAR-related Orphan Receptor gamma (RORg), RORC (gene 6097) (UniProt P51449). Nature of the assay: ATG_RORg_TRANS: Attagene TRANS-FACTORIAL HepG2 Assay for human RAR-related Orphan Receptor gamma (RORg) (AID 2283011). The method, boiled down: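 Readout: reporter transcript induction (RT-PCR, fluorescent primer extension, capillary electrophoresis) after 24 h compound exposure of transiently transfected HepG2 cells carrying a RORg-Gal4 chimera and GAL4-UAS reporters; DMSO served as baseline, with increasing signal fitted.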
human RAR-related Orphan Receptor gamma (RORg), RORC (gene 6097), sequence (P51449 whole entry, looked up, the tested form may be a part): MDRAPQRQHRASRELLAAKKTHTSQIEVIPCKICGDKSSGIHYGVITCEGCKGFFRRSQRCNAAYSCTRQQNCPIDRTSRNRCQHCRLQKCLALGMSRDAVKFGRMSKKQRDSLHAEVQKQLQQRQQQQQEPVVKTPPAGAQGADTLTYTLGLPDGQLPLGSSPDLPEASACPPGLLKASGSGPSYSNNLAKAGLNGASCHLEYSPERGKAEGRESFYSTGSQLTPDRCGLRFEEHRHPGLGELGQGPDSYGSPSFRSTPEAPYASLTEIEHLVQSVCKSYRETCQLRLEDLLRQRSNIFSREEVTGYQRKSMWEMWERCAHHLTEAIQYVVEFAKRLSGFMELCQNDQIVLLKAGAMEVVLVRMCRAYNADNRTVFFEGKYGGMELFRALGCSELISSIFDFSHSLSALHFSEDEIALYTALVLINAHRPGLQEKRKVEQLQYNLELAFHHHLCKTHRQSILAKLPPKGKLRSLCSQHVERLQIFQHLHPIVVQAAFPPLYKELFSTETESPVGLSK

The target of assay [9] is human Thyroid Receptor alpha (THRa1), THRA (gene 7067) (UniProt P10827). Put plainly: ATG_THRa1_TRANS: Attagene TRANS-FACTORIAL HepG2 Assay for human Thyroid Receptor alpha (THRa1) (AID 2283014). The method, boiled down:
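HepG2 cells transiently transfected with multiplexed GAL4-UAS reporter units for exogenous chimeric THRa1-Gal4; reporter mRNA measured 24 h after dosing by RT-PCR, 6-FAM labelling, HpaI digestion and capillary electrophoresis. Gain-of-signal fitted versus DMSO baseline.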

The target of assay [10] is human RAR-related Orphan Receptor beta (RORb), RORB (gene 6096) (UniProt Q92753). Put plainly: ATG_RORb_TRANS: Attagene TRANS-FACTORIAL HepG2 Assay for human RAR-related Orphan Receptor beta (RORb) (AID 2283010). The method, boiled down: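 Multiplexed transcription-factor reporter assay: HepG2 cells transiently carrying NR-Gal4/GAL4-UAS constructs, 24 h treatment, mRNA quantified by RT-PCR plus capillary electrophoresis fluorescence; activity scored as induction over DMSO.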
human RAR-related Orphan Receptor beta (RORb), RORB (gene 6096), sequence (Q92753 whole entry, looked up, the tested form may be a part): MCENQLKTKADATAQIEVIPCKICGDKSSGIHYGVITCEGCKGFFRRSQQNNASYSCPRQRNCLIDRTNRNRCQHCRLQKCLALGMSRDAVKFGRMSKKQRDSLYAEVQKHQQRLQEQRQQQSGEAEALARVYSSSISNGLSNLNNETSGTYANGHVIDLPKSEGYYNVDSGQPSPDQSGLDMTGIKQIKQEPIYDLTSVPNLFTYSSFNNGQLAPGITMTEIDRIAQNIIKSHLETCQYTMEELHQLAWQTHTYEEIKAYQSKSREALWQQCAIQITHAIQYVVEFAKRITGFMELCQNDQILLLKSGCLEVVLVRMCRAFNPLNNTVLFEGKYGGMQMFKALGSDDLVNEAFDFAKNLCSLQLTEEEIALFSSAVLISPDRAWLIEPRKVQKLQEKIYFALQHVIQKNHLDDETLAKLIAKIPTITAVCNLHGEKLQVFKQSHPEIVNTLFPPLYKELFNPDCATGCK

Assay [11] concerns the target human Peroxisome Proliferator-activated Receptor delta (PPARd), PPARD (gene 5467) (UniProt Q03181). Put plainly: ATG_PPARd_TRANS: Attagene TRANS-FACTORIAL HepG2 Assay for human Peroxisome Proliferator-activated Receptor delta (PPARd) (AID 2283002). The method, boiled down:
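Measured quantity: GAL4-UAS reporter transcript induction in HepG2 after 24 h chemical dosing, with NR-Gal4 chimeras supplied by transient transfection. Detection by RT-PCR and capillary electrophoresis; upward fit against DMSO.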

In assay [12] the target is human Retinoic Acid Receptor gamma (RARg), RARG (gene 5916) (UniProt P13631). Nature of the assay: ATG_RARg_TRANS: Attagene TRANS-FACTORIAL HepG2 Assay for human Retinoic Acid Receptor gamma (RARg) (AID 2283009). The method, boiled down:
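Gain-of-signal relative to DMSO is reported from fluorescent capillary electrophoresis of RT-PCR reporter products. These came from HepG2 cells expressing transfected RARg-GAL4 chimeras with UAS reporters, harvested 24 h after dosing.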

human Thyroid Receptor alpha (THRa1), THRA (gene 7067), sequence (P10827 whole entry, looked up, the tested form may be a part): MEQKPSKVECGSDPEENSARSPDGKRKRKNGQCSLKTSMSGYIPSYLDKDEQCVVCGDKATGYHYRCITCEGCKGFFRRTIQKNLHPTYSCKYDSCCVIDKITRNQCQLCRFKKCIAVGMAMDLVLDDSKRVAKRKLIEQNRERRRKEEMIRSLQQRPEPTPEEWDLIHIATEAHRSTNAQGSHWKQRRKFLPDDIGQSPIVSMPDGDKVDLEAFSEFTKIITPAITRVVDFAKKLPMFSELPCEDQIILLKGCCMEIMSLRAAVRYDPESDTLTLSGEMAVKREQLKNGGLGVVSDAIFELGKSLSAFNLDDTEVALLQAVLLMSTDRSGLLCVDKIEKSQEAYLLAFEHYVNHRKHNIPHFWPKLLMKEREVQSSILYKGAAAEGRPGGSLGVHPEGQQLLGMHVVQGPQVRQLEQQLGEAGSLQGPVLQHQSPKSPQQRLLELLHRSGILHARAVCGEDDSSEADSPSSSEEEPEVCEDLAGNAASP
human Retinoic Acid Receptor beta (RARb), RARB (gene 5915), sequence (P10826 whole entry, looked up, the tested form may be a part): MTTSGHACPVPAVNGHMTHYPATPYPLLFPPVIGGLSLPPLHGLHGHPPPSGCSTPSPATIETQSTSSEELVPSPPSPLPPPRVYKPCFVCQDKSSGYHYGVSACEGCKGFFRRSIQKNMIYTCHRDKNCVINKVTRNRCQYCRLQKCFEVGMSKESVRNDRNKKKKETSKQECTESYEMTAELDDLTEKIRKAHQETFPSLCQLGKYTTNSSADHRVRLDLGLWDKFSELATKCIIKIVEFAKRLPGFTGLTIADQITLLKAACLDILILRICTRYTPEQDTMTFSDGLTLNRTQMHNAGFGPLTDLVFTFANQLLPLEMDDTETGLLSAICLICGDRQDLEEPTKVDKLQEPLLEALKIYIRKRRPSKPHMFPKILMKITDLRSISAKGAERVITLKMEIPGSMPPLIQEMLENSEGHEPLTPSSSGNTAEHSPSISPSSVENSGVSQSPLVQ
human Peroxisome Proliferator-activated Receptor delta (PPARd), PPARD (gene 5467), sequence (Q03181 whole entry, looked up, the tested form may be a part): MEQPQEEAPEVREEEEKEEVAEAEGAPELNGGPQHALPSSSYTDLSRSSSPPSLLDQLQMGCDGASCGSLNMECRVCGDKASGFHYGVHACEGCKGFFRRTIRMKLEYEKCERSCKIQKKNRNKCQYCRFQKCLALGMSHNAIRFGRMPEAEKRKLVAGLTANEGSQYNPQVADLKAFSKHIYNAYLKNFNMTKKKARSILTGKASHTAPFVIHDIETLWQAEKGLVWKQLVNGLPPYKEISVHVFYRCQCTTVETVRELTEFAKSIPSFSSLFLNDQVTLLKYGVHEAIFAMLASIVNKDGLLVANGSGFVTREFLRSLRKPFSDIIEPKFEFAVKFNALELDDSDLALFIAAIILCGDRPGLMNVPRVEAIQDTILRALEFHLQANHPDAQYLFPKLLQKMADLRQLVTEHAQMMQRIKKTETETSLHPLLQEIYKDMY
Peroxisome proliferator-activated receptor gamma (Homo sapiens), sequence (P37231 whole entry, looked up, the tested form may be a part): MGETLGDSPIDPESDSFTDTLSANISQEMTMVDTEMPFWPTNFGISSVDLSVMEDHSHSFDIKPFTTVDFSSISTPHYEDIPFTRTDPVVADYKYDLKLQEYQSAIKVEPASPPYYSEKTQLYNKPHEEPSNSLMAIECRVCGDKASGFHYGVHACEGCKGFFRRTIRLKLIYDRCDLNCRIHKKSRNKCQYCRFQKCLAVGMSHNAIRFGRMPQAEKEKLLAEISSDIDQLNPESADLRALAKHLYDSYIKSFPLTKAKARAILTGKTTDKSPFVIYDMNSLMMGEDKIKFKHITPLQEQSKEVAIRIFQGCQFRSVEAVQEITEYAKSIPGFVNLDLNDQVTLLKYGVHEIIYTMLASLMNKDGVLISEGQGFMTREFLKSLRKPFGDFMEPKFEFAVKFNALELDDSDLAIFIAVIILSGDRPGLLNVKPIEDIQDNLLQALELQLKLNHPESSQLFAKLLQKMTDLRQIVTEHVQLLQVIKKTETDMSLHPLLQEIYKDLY
Retinoic acid receptor RXR-alpha (Homo sapiens), sequence (P19793 whole entry, looked up, the tested form may be a part): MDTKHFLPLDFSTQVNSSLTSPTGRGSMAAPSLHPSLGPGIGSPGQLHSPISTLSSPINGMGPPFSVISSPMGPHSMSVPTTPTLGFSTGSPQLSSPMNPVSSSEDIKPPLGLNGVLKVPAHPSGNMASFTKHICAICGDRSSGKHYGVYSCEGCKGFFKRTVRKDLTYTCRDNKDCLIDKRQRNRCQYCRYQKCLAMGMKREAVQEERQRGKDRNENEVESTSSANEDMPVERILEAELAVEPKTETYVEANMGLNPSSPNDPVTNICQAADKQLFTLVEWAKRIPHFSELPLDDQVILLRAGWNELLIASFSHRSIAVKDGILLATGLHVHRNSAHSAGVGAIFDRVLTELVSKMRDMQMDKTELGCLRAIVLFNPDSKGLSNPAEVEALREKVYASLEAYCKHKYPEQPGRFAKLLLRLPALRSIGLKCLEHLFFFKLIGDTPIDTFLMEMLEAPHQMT
Nuclear receptor subfamily 1 group I member 2 (Homo sapiens), sequence (O75469 whole entry, looked up, the tested form may be a part): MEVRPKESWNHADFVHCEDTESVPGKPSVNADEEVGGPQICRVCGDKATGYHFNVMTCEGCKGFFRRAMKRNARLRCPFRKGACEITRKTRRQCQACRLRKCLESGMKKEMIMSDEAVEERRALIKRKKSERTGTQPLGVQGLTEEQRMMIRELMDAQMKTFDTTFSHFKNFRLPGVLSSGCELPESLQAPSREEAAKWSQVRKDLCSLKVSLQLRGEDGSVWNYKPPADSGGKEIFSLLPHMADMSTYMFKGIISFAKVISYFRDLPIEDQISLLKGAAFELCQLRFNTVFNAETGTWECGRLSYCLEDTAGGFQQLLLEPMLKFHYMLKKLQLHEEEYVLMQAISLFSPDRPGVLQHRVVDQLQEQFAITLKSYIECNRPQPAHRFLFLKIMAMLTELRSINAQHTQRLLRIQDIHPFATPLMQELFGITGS
human Retinoid X Receptor beta (RXRb), RXRB (gene 6257), sequence (P28702 whole entry, looked up, the tested form may be a part): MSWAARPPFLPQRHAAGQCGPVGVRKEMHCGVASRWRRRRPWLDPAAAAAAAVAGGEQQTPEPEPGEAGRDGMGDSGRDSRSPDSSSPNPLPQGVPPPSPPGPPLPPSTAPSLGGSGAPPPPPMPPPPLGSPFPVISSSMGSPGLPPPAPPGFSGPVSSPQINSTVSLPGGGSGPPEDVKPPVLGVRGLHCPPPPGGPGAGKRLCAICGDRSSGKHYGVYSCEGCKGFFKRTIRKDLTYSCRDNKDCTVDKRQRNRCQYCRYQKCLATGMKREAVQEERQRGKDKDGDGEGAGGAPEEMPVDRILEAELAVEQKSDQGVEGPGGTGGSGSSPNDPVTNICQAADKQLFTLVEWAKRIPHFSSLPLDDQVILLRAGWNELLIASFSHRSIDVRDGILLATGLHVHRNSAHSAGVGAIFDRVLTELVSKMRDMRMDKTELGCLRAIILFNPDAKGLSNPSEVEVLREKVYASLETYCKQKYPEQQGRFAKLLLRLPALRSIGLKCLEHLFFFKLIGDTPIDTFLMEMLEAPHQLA
human Retinoic Acid Receptor gamma (RARg), RARG (gene 5916), sequence (P13631 whole entry, looked up, the tested form may be a part): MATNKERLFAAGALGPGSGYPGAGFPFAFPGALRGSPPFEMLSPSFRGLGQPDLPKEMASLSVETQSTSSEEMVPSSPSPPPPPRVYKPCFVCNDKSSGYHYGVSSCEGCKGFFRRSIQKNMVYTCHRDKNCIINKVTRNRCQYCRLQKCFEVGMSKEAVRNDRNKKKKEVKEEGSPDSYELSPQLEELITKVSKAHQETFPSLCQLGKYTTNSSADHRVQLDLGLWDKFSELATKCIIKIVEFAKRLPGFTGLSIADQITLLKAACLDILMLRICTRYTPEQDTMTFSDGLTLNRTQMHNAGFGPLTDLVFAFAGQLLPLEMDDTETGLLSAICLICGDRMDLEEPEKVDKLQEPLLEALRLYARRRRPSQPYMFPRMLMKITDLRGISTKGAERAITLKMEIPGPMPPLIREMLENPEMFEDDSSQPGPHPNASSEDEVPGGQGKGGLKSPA

`CC(C)=CCCC(C)=CC#N`: the molecule was called inactive in assay [1], in assay [2], in assay [3], in assay [4], in [5] and in assay [6].
Consider `CCOC(=O)c1ccccc1C`, for which the call in assay [1], in assay [2], in assay [7], in assay [4], in assay [8] and in assay [9] was inactive.
For the molecule `CC(=O)CCC=C(C)C`, the call in assay [1], in [2], in assay [3], in assay [10], in assay [6] and in [9] was inactive.
As for `CC(C)CCOCc1ccccc1`, the molecule was classed as inactive in assay [1], in assay [3], in assay [4], in [8] and in assay [6].
On to `C=C(C)C1CC=C(C)C(OC(C)=O)C1` (stereo not drawn), for which the outcome in assay [11], in [7], in [3], in assay [4], in [12] and in assay [10] was inactive. In addition, the result in [6] was inactive.
Take `CCC[Si](OC)(OC)OC`: the molecule was classed as inactive in assay [11], in assay [2], in [7], in assay [4], in assay [12] and in assay [8]. In addition, the molecule was classed as inactive in assay [5], in assay [6] and in assay [9].
On to `CC(CC(C)C)=NO`, for which the molecule was called inactive in assay [11], in assay [7] and in assay [5].
Consider `COc1cc(C)ccc1O`, for which the call in [11], in assay [7], in assay [3], in assay [4], in assay [10] and in [5] was inactive. Moreover, the outcome in assay [6] and in assay [9] was inactive.
As to `CC1=C(O)C(=O)C(C)O1` (stereo not drawn), the outcome in assay [11], in assay [2], in assay [7], in assay [12], in assay [10] and in assay [8] was inactive. The call in [5] and in assay [6] was inactive.
As for `N#Cc1ccc(C2CCCc3cncn32)cc1` (stereo not drawn), the outcome in assay [11], in assay [2], in [3], in [4], in assay [12] and in assay [5] was inactive.
Regarding `Cc1cc(C)c(C=O)c(C)c1`, the result in assay [11], in [3], in assay [12], in [5], in [6] and in assay [9] was inactive. For the same molecule, the AC50 (in general, the concentration at which the activity in the assay is half-maximal) in assay [4] was 7.01 µM (active).
For `CC12CCC(CC1)C(C)(C)O2`, the molecule was classed as inactive in [11], in [2], in assay [10], in assay [8] and in assay [6].
Take `CCC(=O)C1CC(C(C)C)CC=C1C` (stereo not drawn): the molecule was called inactive in [11], in assay [7], in [12], in assay [10], in assay [8] and in [5]. Further, the results for the AC50 in [3] and in [4] were 58.3 µM (active) and 3.16 µM (active), respectively.
Consider `CC(=O)OCCc1ccccc1`, for which the outcome in [11], in assay [2], in assay [5], in assay [6] and in [9] was inactive.
Take `COc1nccnc1CC(C)C`: the molecule was classed as inactive in assay [11], in [2], in [4], in assay [12], in assay [8] and in assay [9].
With `Cc1ccc2c(c1)CCCN2`, the call in [11], in assay [2], in assay [3], in [4], in assay [10] and in assay [5] was inactive. Further, the result in assay [6] was inactive.
In the case of `CC(C)=NNC(N)=S`, the molecule was called inactive in [11], in assay [2], in assay [4], in assay [5], in [6] and in assay [9].
Consider `CC(C)OC(=O)c1ccccc1`, for which the molecule was classed as inactive in [11], in [2], in assay [7], in assay [12] and in assay [5].
For `C=Cc1ccc(OC(C)=O)cc1`, the call in assay [11], in assay [2], in [3], in [4], in [10] and in assay [8] was inactive. The molecule was classed as inactive in [5], in [6] and in assay [9].
Consider `CC(C)c1cc(C(C)C)cc(C(C)C)c1`, for which the result in assay [11], in [7] and in assay [3] was inactive. Moreover, the concentration at half-maximal activity (AC50) was 26.9 µM (active) in assay [4], 6.06 µM (active) in [5] and 0.399 µM (active) in [6].
As to `Nc1ccc(O)c([N+](=O)[O-])c1`, the molecule was classed as inactive in [11], in assay [3], in assay [4], in assay [10], in assay [5] and in [6]. In addition, in [9], the molecule was classed as inactive.
For `Cc1ccc(S(=O)(=O)N=C=O)cc1`, the molecule was called inactive in [11], in [3], in assay [4], in [8], in assay [5] and in assay [6].
`Cn1cccc1`: the outcome in assay [11], in assay [7], in assay [3], in assay [4], in assay [8] and in assay [5] was inactive. Further, the call in [6] was inactive.

For the origin of these results see PubChem BioAssay (EPA / NIEHS).
